42 molecules from PubChem BioAssay (Tox21) can be followed below.

The structures appear in SMILES notation. Values without a mark were called inactive. Records with an inconclusive call do not appear. The source made the active and inactive calls. Unless noted, the call rests on the fitted dose curve.

The target in test [1] is Acetylcholinesterase (Homo sapiens) (UniProt P22303). In words: Acetylcholinesterase (AChE) small molecule antagonists: colormetric cell-based qHTS assay (AID 1347395). Further: on the % scale 0 is the no-effect control and ±100 the full control effect; nearly all actives have a fitted effect of over 30% in size. Summed up:
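After overnight attachment at 37 C, SH-SY5Y cells get 30 min compound exposure; detection cocktail (acetylthiocholine, DTNB) then incubates 90 min at 37 C, and absorbance reflects AChE-generated thiocholine.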

The target is the same in test [2]. In words: Acetylcholinesterase (AChE) small molecule antagonists: enzyme-based qHTS assay (AID 1347397). Further: on the % scale 0 is the no-effect control and ±100 the full control effect; nearly all actives have a fitted effect of over 55% in size. As to conditions: Potency: AChE enzyme activity inhibition; outcome: AChE enzyme activity inhibition. Summed up:
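Colorimetric DTNB readout of acetylthiocholine hydrolysis, 10 min at room temperature, after 30 min room-temperature exposure of 50 mU/mL recombinant human enzyme to compound; DMSO vehicle control.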

The target is the same in test [3]. In words: Acetylcholinesterase (AChE) small molecule antagonists: fluorescence cell-based qHTS assay (AID 1347398). Further: nearly all actives have a fitted effect of over 50% in size. Further: potency means the concentration at half of the fitted maximal effect. On activity change, negative = inhibition: on the % scale 0 is the no-effect control and ±100 the full control effect. The settings on record: Potency: AChE activity; outcome: AChE activity. Summed up: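 Cellular AChE activity read as thiocholine from acetylthiocholine hydrolysis, detected by Thiolite Green fluorescence at 490/520 nm after 40 min at room temperature. Compounds were pre-incubated 30 min at 37 C on adherent SH-SY5Y cells.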
In general terms: qHTS replaces the single test concentration by a dilution series.

For test [4] the target is unchanged. In words: Acetylcholinesterase (AChE) small molecule antagonists: enzyme-based qHTS assay with human liver microsomes (AID 1347399). Further: on the % scale 0 is the no-effect control and ±100 the full control effect; nearly all actives have a fitted effect of over 60% in size. The settings on record: Potency: qHTS inhibition; outcome: qHTS inhibition. The gist of the method:
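Recombinant human AChE (50 mU/mL in the enzyme mix) and human liver microsomes (0.25 mg/mL final) were preincubated with compound and NADPH (0.25 mg/mL final) for 30 min at 37 C. Acetylthiocholine/DTNB was then added; thiocholine was read colorimetrically after 10 min at room temperature.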

A short description of test [5]: qHTS assay for small molecule agonists of the p53 signaling pathway (AID 651631). Further: potency means the concentration at half of the fitted maximal effect; nearly all actives have a fitted effect of over 15% in size. Summed up:
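Beta-lactamase reporter activity under p53 response elements was quantified in HCT-116 cells by FRET fluorescence, following 16 h incubation with test compounds at 37 °C and 2 h substrate development at room temperature.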

Another test addresses Aromatase (Homo sapiens) (UniProt P11511). As to the kind of experiment: qHTS assay to identify aromatase inhibitors (AID 743083; active means well fitted curve in the direction sought with a large enough effect in the repeat runs; an effect the other way counts as inactive or inconclusive; further: potency means the concentration at half of the fitted maximal effect; nearly all actives have a fitted effect of over 55% in size).
The target in test [6] is Aryl hydrocarbon receptor (Homo sapiens) (UniProt P35869). As to the kind of experiment: qHTS assay to identify small molecule that activate the aryl hydrocarbon receptor (AhR) signaling pathway (AID 743085; active means well fitted curve in the direction sought with a large enough effect in the repeat runs; an effect the other way counts as inactive or inconclusive;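 further: HG2L7.5c1 human HepG2 liver cells with stably integrated DRE-driven firefly reporter; series mostly up to about 70 µM; on the % scale 0 is the no-effect control and ±100 the full control effect; nearly all actives have a fitted effect of over 15% in size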). The gist of the method:
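Stably transfected human liver carcinoma cells (HG2L7.5c1; 20 DRE-firefly luciferase) were incubated 5 h, dosed, and kept 24 h at 37C. Agonism was scored from increased luciferase luminescence.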

Sequence of Acetylcholinesterase (Homo sapiens) (P22303 whole entry, looked up): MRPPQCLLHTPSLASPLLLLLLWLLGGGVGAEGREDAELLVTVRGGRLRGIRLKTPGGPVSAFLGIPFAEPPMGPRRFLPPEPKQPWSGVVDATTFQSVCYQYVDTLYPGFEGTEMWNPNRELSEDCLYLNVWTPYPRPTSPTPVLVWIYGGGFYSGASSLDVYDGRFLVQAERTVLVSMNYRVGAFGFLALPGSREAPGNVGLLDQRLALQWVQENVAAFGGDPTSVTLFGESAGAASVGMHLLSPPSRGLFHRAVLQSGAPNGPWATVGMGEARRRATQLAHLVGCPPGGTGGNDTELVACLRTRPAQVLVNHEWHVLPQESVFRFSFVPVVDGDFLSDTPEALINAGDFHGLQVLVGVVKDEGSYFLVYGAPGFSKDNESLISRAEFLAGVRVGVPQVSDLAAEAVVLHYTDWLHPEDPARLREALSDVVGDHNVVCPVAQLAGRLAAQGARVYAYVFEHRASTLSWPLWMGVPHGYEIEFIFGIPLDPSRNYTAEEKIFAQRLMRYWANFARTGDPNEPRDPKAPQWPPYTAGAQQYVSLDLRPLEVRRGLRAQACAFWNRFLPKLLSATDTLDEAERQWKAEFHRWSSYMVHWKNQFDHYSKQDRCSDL
Sequence of Aromatase (Homo sapiens) (P11511 whole entry, looked up): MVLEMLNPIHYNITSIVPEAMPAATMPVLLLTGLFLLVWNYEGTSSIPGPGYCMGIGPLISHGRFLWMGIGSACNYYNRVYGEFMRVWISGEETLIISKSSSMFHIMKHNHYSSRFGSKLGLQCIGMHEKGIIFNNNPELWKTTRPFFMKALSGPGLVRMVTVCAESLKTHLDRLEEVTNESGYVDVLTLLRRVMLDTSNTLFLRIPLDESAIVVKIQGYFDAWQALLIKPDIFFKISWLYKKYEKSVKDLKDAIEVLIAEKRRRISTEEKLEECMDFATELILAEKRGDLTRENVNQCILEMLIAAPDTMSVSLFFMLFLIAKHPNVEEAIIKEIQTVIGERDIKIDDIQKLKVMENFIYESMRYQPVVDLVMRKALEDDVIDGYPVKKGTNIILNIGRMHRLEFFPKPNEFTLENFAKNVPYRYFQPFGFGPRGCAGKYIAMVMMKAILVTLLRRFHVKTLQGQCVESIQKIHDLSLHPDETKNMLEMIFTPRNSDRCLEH
Sequence of Aryl hydrocarbon receptor (Homo sapiens) (P35869 whole entry, looked up): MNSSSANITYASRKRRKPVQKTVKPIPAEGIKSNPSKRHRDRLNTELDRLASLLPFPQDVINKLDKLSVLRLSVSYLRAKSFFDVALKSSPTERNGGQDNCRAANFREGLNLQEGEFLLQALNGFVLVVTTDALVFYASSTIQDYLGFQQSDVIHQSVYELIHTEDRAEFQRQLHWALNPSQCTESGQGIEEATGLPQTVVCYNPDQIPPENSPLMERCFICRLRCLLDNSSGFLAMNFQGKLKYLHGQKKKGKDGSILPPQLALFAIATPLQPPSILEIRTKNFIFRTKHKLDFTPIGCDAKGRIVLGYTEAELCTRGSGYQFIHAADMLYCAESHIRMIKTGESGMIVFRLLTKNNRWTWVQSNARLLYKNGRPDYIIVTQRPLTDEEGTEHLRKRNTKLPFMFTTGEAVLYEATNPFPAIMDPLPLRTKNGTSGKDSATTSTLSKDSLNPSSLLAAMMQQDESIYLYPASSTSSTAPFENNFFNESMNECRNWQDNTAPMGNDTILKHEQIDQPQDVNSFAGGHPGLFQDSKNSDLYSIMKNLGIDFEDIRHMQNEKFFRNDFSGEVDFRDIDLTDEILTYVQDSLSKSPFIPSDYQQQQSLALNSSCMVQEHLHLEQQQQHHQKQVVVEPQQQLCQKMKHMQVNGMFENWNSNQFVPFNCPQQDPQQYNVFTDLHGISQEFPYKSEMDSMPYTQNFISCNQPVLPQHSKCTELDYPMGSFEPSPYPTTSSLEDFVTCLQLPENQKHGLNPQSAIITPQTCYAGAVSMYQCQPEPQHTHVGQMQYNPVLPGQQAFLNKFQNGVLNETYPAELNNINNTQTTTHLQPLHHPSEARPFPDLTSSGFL

Regarding `O=C(c1ccccc1)C1CCC1`, the Potency result in test [1], in test [2], in test [3] and in test [4] was “inactive” each time.

For the molecule `CCOCCOCCOC(C)=O`, the Potency entry in test [1], in test [2], in test [3] and in test [4] was “inactive” each time.

Take `C/C=C/C=C/COC(=O)C(C)C`: the Potency result in test [1], in test [2], in test [3] and in test [4] was “inactive” throughout.

With `CC1(C)CC(N)CC(C)(C)N1`, the Potency entry in test [1], in test [2], in test [3] and in test [4] was “inactive” throughout.

Turning to `CC(C)(C)OC(=O)N1C[C@@H](F)C[C@H]1C(=O)O`, the Potency result in test [1], in test [2], in test [3] and in test [4] was “inactive” in each case.

As for `CCN(CC)C(=O)/C(C#N)=C/c1cc(O)c(O)c([N+](=O)[O-])c1`, the Potency result in test [1], in test [2], in test [3] and in test [4] was “inactive” each time.

For the molecule `COc1ccccc1N1CCN(CC(O)COc2cc(OC)c(OC)c(OC)c2)CC1` (centres undefined), the Potency entry in test [1], in test [2], in test [3] and in test [4] was “inactive” throughout.

Turning to `CC1=CCC(=C(C)C)CC1`, the Potency entry in test [1], in test [2], in test [3] and in test [4] was “inactive” throughout.

In the case of `CO[C@@H]1COCC[C@@H]1N[C@@H]1CC[C@@](C(=O)N2CCc3ncc(C(F)(F)F)cc3C2)(C(C)C)C1`, the Potency entry in test [1], in test [2], in test [3] and in test [4] was “inactive” each time.

For the molecule `COCCCOCCCOC`, the Potency result in test [1], in test [2], in test [3] and in test [4] was “inactive” throughout.

In the case of `CCCCCCOC(=O)NC(=N)c1ccc(NCc2nc3cc(C(=O)N(CCC(=O)OCC)c4ccccn4)ccc3n2C)cc1`, the Potency result in test [1], in test [2], in test [3] and in test [4] was “inactive” each time.

For `CC(C)CC(O)CC(C)C`, the Potency entry in test [1], in test [2], in test [3] and in test [4] was “inactive” throughout.

Take `Cc1cnc(NS(=O)(=O)c2ccc(N)cc2)nc1`: the Potency entry in test [1], in test [2], in test [3] and in test [4] was “inactive” each time.

As to `Oc1ccc(-c2ccc(O)cc2)cc1`, the Potency result in test [1], in test [2], in test [3] and in test [4] was “inactive” in each case.

For `CC(=O)CC(N)=O`, the Potency result in test [1], in test [2], in test [3] and in test [4] was “inactive” each time.

For the molecule `CC1CCC(C(C)(C)O)CC1` (centres undefined), the Potency result in test [1], in test [2], in test [3] and in test [4] was “inactive” each time.

With `C=C1CCC2CC1C2(C)C` (centres undefined), the Potency entry in test [1], in test [2], in test [3] and in test [4] was “inactive” throughout.

Regarding `CC[C@@H](N)CO`, the Potency result in test [1], in test [2], in test [3] and in test [4] was “inactive” each time.

For the molecule `CC(C)[C@H]1CC[C@H](C)C[C@@H]1O`, the Potency result in test [1], in test [2], in test [3] and in test [4] was “inactive” each time.

Take `COC(=O)NCCC[Si](OC)(OC)OC`: the Potency entry in test [1], in test [2], in test [3] and in test [4] was “inactive” in each case.

On to `CCCC(C)C=O` (centres undefined), for which the Potency result in test [1], in test [2], in test [3] and in test [4] was “inactive” in each case.

For the molecule `O=Cc1ccc(F)c(Br)c1`, the Potency result in test [1], in test [2], in test [3] and in test [4] was “inactive” throughout.

With `C[C@@H]1C[C@H]2[C@@H]3CCC4=CC(=O)C=C[C@]4(C)[C@@]3(Cl)[C@@H](O)C[C@]2(C)[C@@]1(OC(=O)c1ccco1)C(=O)CCl`, the Potency result in test [1], in test [2], in test [3] and in test [4] was “inactive” in each case.

Consider `CC(=O)OCC(=O)[C@@]12OC(C)(C)O[C@@H]1C[C@H]1[C@@H]3C[C@H](F)C4=CC(=O)C=C[C@]4(C)[C@@]3(F)[C@@H](O)C[C@@]12C`, for which the Potency result in test [1], in test [2], in test [3] and in test [4] was “inactive” in each case.

Consider `COC(=O)c1ccc(NC(C)=O)cc1OC`, for which the Potency entry in test [1], in test [2], in test [3] and in test [4] was “inactive” throughout.

In the case of `CCCCC1CCCCC(=O)O1` (centres undefined), the Potency result in test [1], in test [2], in test [3] and in test [4] was “inactive” in each case.

As to `COc1ccc([C@@H]2Sc3ccccc3NC(=O)[C@@H]2O)cc1`, the Potency entry in test [1], in test [2], in test [3] and in test [4] was “inactive” throughout.

Regarding `O=C1C=CC(=O)N1c1cccc(N2C(=O)C=CC2=O)c1`, the Potency result in test [1], in test [2] and in test [4] was “inactive” throughout. Also, the Potency in test [3] is 44.8 µM (active).

For `CCCCCCCC/C=C\CCCCCCCC(=O)OCCCC`, in test [1], the activity, negative = inhibition is 0.807% [at 23.6 µM]. For the same molecule, the figures for the activity change, negative = inhibition in test [2], in test [3] and in test [4] were 0.806% [at 23.6 µM], -0.0934% [at 23.8 µM] and 0.083% [at 23.6 µM], respectively.

Consider `NCc1ccco1`, for which the Potency result in test [1], in test [2], in test [3] and in test [4] was “inactive” in each case.

With `Cc1cc(S(=O)(=O)O)ccc1N=Nc1c(O)ccc2ccccc12`, the Potency result in test [1], in test [2], in test [3] and in test [4] was “inactive” throughout.

As to `CCCCCCOC(=O)CCCCC(=O)OCCCCCC`, the Potency result in test [1], in test [2], in test [3] and in test [4] was “inactive” each time.

For `CC1(C)C(=O)C(C)(C)C1=O`, the Potency entry in test [1], in test [2], in test [3] and in test [4] was “inactive” throughout.

For `CCN(CC)c1ccc2c(-c3ccc(S(=O)(=O)O)cc3S(=O)(=O)[O-])c3ccc(=[N+](CC)CC)cc-3oc2c1`, the Potency result in test [1], in test [2] and in test [4] was “inactive” throughout. In addition, in test [3], the Potency is 41.2 µM (active).

In the case of `OCCCCCCO`, the Potency entry in test [1], in test [2], in test [3] and in test [4] was “inactive” in each case.

Consider `CC[C@H](NC(=O)c1cc(F)ccc1NS(=O)(=O)c1cccc2cccnc12)c1ccccc1`, for which the Potency entry in test [1], in test [2], in test [3] and in test [4] was “inactive” in each case.

For the molecule `O=C(Oc1ccccc1)c1cccc(C(=O)Oc2ccccc2)c1`, the Potency result in test [1], in test [2], in test [3] and in test [4] was “inactive” each time.

`Cc1cc2c(cc1CC(=O)c1sccc1S(=O)(=O)Nc1onc(C)c1Cl)OCO2`: the Potency result in test [1], in test [2], in test [3] and in test [4] was “inactive” in each case.

As for `CCc1cccc(CC)c1NC(=O)C(=O)O`, the Potency entry in test [1], in test [2], in test [3] and in test [4] was “inactive” in each case.

As to `CC(C)(c1cc(Br)c(OCCO)c(Br)c1)c1cc(Br)c(OCCO)c(Br)c1`, the Potency (in test [5]; with Aromatase (Homo sapiens)) was 42.3 µM (active) each time. Further, the molecule was classed as inactive in test [6]. Besides, the Potency entry in test [1], in test [2], in test [3] and in test [4] was “inactive” each time.

Regarding `C=CC(OCC)OCC`, the Potency result in test [1], in test [2] and in test [4] was “inactive” throughout.

Regarding `CNC(=O)c1ccccc1Sc1ccc2c(/C=C/c3ccccn3)n[nH]c2c1`, the Potency entry in test [1], in test [2] and in test [4] was “inactive” each time.
